Test results published in PubChem BioAssay AID1159580 (chemical genetic matrix, 2015).
In all, about 5,500 compounds went through this assay and about 2,000 (36%) were called active. Another 18% or so got no clear call; they are omitted. No stated cut-off is given here; in the data, active means normalized growth mostly below about 0.91 (no sharp cut-off); inconclusive means no clear call, values can overlap the other calls; inactive means mostly above about 0.92. This is one part of the list.

Experiment: chemical genetic growth profiling, strain panel (AID 1159580);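 further: tested at 20 µM; growth read once vehicle control cultures reached saturation at 30 °C; 1 = growth at the plate median or of vehicle wells; lower values mean less growth of the strain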
Settings: growth OD

Measured: normalized growth

CCOC(=O)[C@H](CCc1ccccc1)N[C@H]1CCc2ccccc2N(CC(=O)O)C1=O
inactive: S. cerevisiae deletion strains, locus YJR075W, strain HOC1, active compounds read low 0.994 | S. cerevisiae deletion strains, locus YKL009W, strain mrt4, active compounds read low 1 | S. cerevisiae deletion strains, locus YKL068W, active compounds read low 0.973 | S. cerevisiae deletion strains, locus YKL085W, strain MDH1 (second series), active compounds read low 0.967 | S. cerevisiae deletion strains, locus YKL085W, strain MDH1, active compounds read low 0.967 | S. cerevisiae deletion strains, locus YKL160W, strain elf1, active compounds read low 0.993 | S. cerevisiae deletion strains, locus YKL190W, strain CNB1, active compounds read low 0.989 | S. cerevisiae deletion strains, locus YKR001C, strain vps1, active compounds read low 0.983 | S. cerevisiae deletion strains, locus YKR026C, strain gcn3, active compounds read low 0.979 | S. cerevisiae deletion strains, locus YKR091W, strain srl3, active compounds read low 0.989 | S. cerevisiae deletion strains, locus YLL001W, strain dnm1, active compounds read low 0.983 | S. cerevisiae deletion strains, locus YLL026W, active compounds read low 0.989 | S. cerevisiae deletion strains, locus YLL041C, strain sdh2, active compounds read low 0.986 | S. cerevisiae deletion strains, locus YLR027C, strain aat2, active compounds read low 0.982 | S. cerevisiae deletion strains, locus YLR039C, strain RIC1, active compounds read low 1.02 | S. cerevisiae deletion strains, locus YLR058C, strain SHM2, active compounds read low 0.999 | S. cerevisiae deletion strains, locus YLR102C, strain apc9, active compounds read low 0.972 | S. cerevisiae deletion strains, locus YLR113W, strain HOG1, active compounds read low 1.01 | S. cerevisiae deletion strains, locus YLR221C, strain rsa3, active compounds read low 0.983 | S. cerevisiae deletion strains, locus YLR258W, strain gsy2, active compounds read low 0.983 | S. cerevisiae deletion strains, locus YLR262C, strain YPT6 (second series), active compounds read low 0.97 | S. cerevisiae deletion strains, locus YLR262C, strain YPT6, active compounds read low 0.955 | S. cerevisiae deletion strains, locus YLR268W, strain sec22, active compounds read low 0.98 | S. cerevisiae deletion strains, locus YLR320W, strain mms22, active compounds read low 0.966 | S. cerevisiae deletion strains, locus YLR330W, strain CHS5, active compounds read low 0.986 | S. cerevisiae deletion strains, locus YLR342W, strain FKS1 (second series), active compounds read low 1.05 | S. cerevisiae deletion strains, locus YLR342W, strain FKS1, active compounds read low 0.956 | S. cerevisiae deletion strains, locus YLR357W, strain rsc2, active compounds read low 0.912 | S. cerevisiae deletion strains, locus YLR370C, strain arc18, active compounds read low 0.988 | S. cerevisiae deletion strains, locus YLR371W, strain rom2, active compounds read low 0.969 | S. cerevisiae deletion strains, locus YLR384C, strain iki3, active compounds read low 0.986 | S. cerevisiae deletion strains, locus YLR418C, strain cdc73, active compounds read low 0.953 | S. cerevisiae deletion strains, locus YML016C, strain PPZ1, active compounds read low 0.98 | S. cerevisiae deletion strains, locus YML032C, strain rad52, active compounds read low 0.984 | S. cerevisiae deletion strains, locus YML120C, strain ndi1, active compounds read low 0.975 | S. cerevisiae deletion strains, locus YML124C, strain tub3, active compounds read low 0.971 | S. cerevisiae deletion strains, locus YMR058W, strain fet3, active compounds read low 0.988 | S. cerevisiae deletion strains, locus YMR078C, strain ctf18, active compounds read low 0.978 | S. cerevisiae deletion strains, locus YMR125W, strain sto1, active compounds read low 0.996 | S. cerevisiae deletion strains, locus YMR129W, active compounds read low 0.991 | S. cerevisiae deletion strains, locus YMR205C, strain PFK2, active compounds read low 0.974 | S. cerevisiae deletion strains, locus YMR223W, strain ubp8, active compounds read low 0.993 | S. cerevisiae deletion strains, locus YMR231W, strain pep5, active compounds read low 0.986 | S. cerevisiae deletion strains, locus YMR263W, strain SAP30, active compounds read low 0.993 | S. cerevisiae deletion strains, locus YMR307W, strain GAS1, active compounds read low 0.939 | S. cerevisiae deletion strains, locus YNL067W, strain RPL9B, active compounds read low 0.996 | S. cerevisiae deletion strains, locus YNL071W, strain lat1, active compounds read low 0.989 | S. cerevisiae deletion strains, locus YNL128W, strain TEP1, active compounds read low 0.984 | S. cerevisiae deletion strains, locus YNL153C, strain GIM3, active compounds read low 0.988 | S. cerevisiae deletion strains, locus YNL183C, strain NPR1, active compounds read low 0.959 | S. cerevisiae deletion strains, locus YNL209W, strain ssb2, active compounds read low 0.98 | S. cerevisiae deletion strains, locus YNL233W, strain BNI4, active compounds read low 0.99 | S. cerevisiae deletion strains, locus YNL248C, strain rpa49, active compounds read low 0.98 | S. cerevisiae deletion strains, locus YNL250W, strain rad50, active compounds read low 0.963 | S. cerevisiae deletion strains, locus YNL271C, strain bni1, active compounds read low 0.959 | S. cerevisiae deletion strains, locus YNL298W, strain CLA4, active compounds read low 0.968 | S. cerevisiae deletion strains, locus YNL307C, strain MCK1, active compounds read low 0.986 | S. cerevisiae deletion strains, locus YNL322C, strain KRE1 (second series), active compounds read low 0.967 | S. cerevisiae deletion strains, locus YNL322C, strain KRE1, active compounds read low 0.98 | S. cerevisiae deletion strains, locus YNR049C, strain mso1, active compounds read low 0.994 | S. cerevisiae deletion strains, locus YNR052C, strain pop2, active compounds read low 0.977 | S. cerevisiae deletion strains, locus YOL006C, strain TOP1, active compounds read low 1.08 | S. cerevisiae deletion strains, locus YOL012C, strain htz1 1.02 | S. cerevisiae deletion strains, locus YOL147C, strain pex11, active compounds read low 0.975 | S. cerevisiae deletion strains, locus YOR001W, strain rrp6, active compounds read low 0.989 | S. cerevisiae deletion strains, locus YOR061W, strain CKA2, active compounds read low 0.983 | S. cerevisiae deletion strains, locus YOR069W, strain VPS5, active compounds read low 0.99 | S. cerevisiae deletion strains, locus YOR070C, strain gyp1, active compounds read low 0.982 | S. cerevisiae deletion strains, locus YOR080W, strain dia2, active compounds read low 0.973 | S. cerevisiae deletion strains, locus YOR083W, strain WHI5, active compounds read low 0.982 | S. cerevisiae deletion strains, locus YOR106W, strain vam3, active compounds read low 0.984 | S. cerevisiae deletion strains, locus YOR136W, strain idh2, active compounds read low 0.974 | S. cerevisiae deletion strains, locus YOR144C, strain elg1, active compounds read low 0.965 | S. cerevisiae deletion strains, locus YOR184W, strain ser1, active compounds read low 0.981 | S. cerevisiae deletion strains, locus YOR231W, strain MKK1, active compounds read low 0.976 | S. cerevisiae deletion strains, locus YOR265W, strain rbl2, active compounds read low 0.987 | S. cerevisiae deletion strains, locus YOR270C, strain vph1, active compounds read low 1.04 | S. cerevisiae deletion strains, locus YOR290C, strain snf2, active compounds read low 0.993 | S. cerevisiae deletion strains, locus YOR316C, strain cot1, active compounds read low 0.959 | S. cerevisiae deletion strains, locus YPL051W, strain arl3, active compounds read low 0.978 | S. cerevisiae deletion strains, locus YPL055C, strain LGE1, active compounds read low 1.02 | S. cerevisiae deletion strains, locus YPL078C, strain atp4, active compounds read low 0.984 | S. cerevisiae deletion strains, locus YPL106C, strain sse1, active compounds read low 0.963 | S. cerevisiae deletion strains, locus YPL240C, strain hsp82, active compounds read low 0.979 | S. cerevisiae deletion strains, locus YPL241C, strain CIN2, active compounds read low 0.983 | S. cerevisiae deletion strains, locus YPL256C, strain CLN2, active compounds read low 0.965 | S. cerevisiae deletion strains, locus YPR119W, strain clb2, active compounds read low 0.971 | S. cerevisiae deletion strains, locus YPR141C, strain kar3, active compounds read low 0.948 | S. cerevisiae deletion strains, locus YPR163C, strain tif3, active compounds read low 0.968 | S. cerevisiae deletion strains, locus YPR167C, strain met16, active compounds read low 0.978 | S. cerevisiae deletion strains, strain wtn01, active compounds read low 0.973 | S. cerevisiae strains, strain wild type, active compounds read low 0.98
